# In PubChem BioAssay AID2599 (Sanford-Burnham Center for Chemical Genomics, 2010):
# The whole screen tested about 330,000 compounds, of which about 5,800 (1.8%) were called active.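 Rule for the calls: active = inhibition above about 50% at the single tested dose (limit read from the data); inactive = the rest.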 Shown is part of a subset that was picked to be rich in actives.
# Biological target: Sentrin-specific protease 6 (Homo sapiens) (UniProt Q9GZR1)
# Assay: SENP6 protease inhibitors, primary screen, biochemical, luminescence, uHTS (AID 2599);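 note: plate controls were DMSO wells with enzyme for no effect and DMSO wells lacking enzyme for full effect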
# Conditions: Recombinant SENP6 catalytic domain, aminoluciferin luminescence; at 10 µM; stronger effect = higher value
# Chain of Sentrin-specific protease 6 (Homo sapiens) (Q9GZR1 628-1112 limits assumed): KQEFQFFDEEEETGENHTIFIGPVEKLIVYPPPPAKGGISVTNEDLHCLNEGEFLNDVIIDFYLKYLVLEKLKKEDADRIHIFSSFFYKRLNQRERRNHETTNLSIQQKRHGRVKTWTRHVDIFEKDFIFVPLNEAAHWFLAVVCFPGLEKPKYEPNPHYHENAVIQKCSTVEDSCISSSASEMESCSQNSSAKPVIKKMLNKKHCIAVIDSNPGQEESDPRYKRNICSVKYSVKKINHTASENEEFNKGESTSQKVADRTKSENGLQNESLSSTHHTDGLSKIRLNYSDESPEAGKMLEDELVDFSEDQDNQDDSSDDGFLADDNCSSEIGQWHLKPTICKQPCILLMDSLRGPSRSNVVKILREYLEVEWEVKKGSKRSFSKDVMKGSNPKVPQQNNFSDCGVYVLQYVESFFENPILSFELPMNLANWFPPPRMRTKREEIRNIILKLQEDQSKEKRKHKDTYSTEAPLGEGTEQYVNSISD
row,SMILES,inhibition
1,Cc1coc(C)c1C(=O)CC1(O)C(=O)N(C)c2ccc(Cl)cc21 (stereo not drawn),0.041% (inactive)
2,O=C(N/N=C/c1cccnc1)c1ccc(NC(=O)c2ccc(F)cc2)cc1,-21.5% (inactive)
3,S=c1[nH]nc(-c2cc(-c3ccccc3)n[nH]2)n1/N=C/c1c2ccccc2cc2ccccc12,-3.75% (inactive)
4,O=C(Nc1ccc(Cl)cn1)c1ccc2c(c1)OCCO2,76.8% (active)
5,CCOc1ccc(-n2c(SCC(N)=O)nnc2-c2ccco2)cc1,-12.9% (inactive)
6,CCOC(=O)CSc1nnc(-c2cccc(Br)c2)o1,-8.5% (inactive)
7,COc1ccc2cc(C(=O)C3CCCN(C(=O)c4sc(C)nc4C)C3)ccc2c1 (stereo not drawn),-16.8% (inactive)
8,CC(=O)c1c(C)[nH]c(C(=O)OCC(=O)NCCC(C)C)c1C,-9.8% (inactive)
9,CN(C)c1cc(-c2ccc(F)cc2)oc(=O)c1Cl,-8.53% (inactive)
10,COc1ccc(C(=O)O/N=C(\N)c2ccccn2)cc1[N+](=O)[O-],13% (inactive)
11,O=C(O)C1OC(C(=O)O)C2C1C(F)(F)C2(F)F (stereo not drawn),-10.3% (inactive)
12,Oc1ccc(N=Nc2nccs2)c(O)c1,87.3% (active)
13,O=c1ccc(S(=O)(=O)N2CCCC2)cn1Cc1nc(-c2ccccc2)no1,-10.4% (inactive)
14,Cc1ccc(S(=O)(=O)/N=C(\CN2CCOCC2)N2CCOCC2)cc1,12.4% (inactive)
15,O=C(NCCC1=CCCCC1)C1CCN(Cc2cnn(-c3ccccc3)c2-n2cccc2)CC1,12.3% (inactive)
16,O=C(NCc1cccnc1)c1cccc(-c2cc3ccccc3oc2=O)c1,-7.83% (inactive)
17,CSc1ccccc1-c1nnc(-c2ccc(Cl)cc2)o1,26.3% (inactive)
18,CC(CO)(CO)NC(=O)c1ccc(=O)[nH]n1,-1.98% (inactive)
19,Cc1ccc(S(=O)(=O)N(C)C)cc1NC(=O)C(C)OC(=O)c1ccc2ccccc2n1 (stereo not drawn),-0.065% (inactive)
20,CC(NC(=S)Nc1ccc(S(N)(=O)=O)cc1)c1ccc2c(c1)OCO2 (stereo not drawn),7% (inactive)
21,O=C(Nc1nnc(Cc2ccccc2)s1)c1cnccn1,-4.43% (inactive)
22,CCOc1ccc(OCC)c(NC(=O)CSc2nnc(Cn3cnc4ccccc43)n2C)c1,3.46% (inactive)
23,CSCCC(NC(=O)c1ccccc1)C(=O)N1CCN(Cc2ccc(Cl)cc2)CC1 (stereo not drawn),-6.84% (inactive)
24,COc1ccccc1/C=N/Nc1nc(C)c(C(C)=O)s1,-28% (inactive)
25,Cc1ccc(OCc2nc3ccccc3n2C)cc1,65.3% (active)

row,SMILES,inhibition
1,COc1ccc(-c2cn3ccsc3n2)cc1,64% (active)
2,Cc1ccc(NC(=O)C(=O)NCC2CCN(C(=O)c3cccc([N+](=O)[O-])c3)CC2)cc1,0.692% (inactive)
3,O=C(NCC1CCCO1)c1ccc(S(=O)(=O)Nc2ccc(F)cc2)cc1 (stereo not drawn),-0.148% (inactive)
4,Cc1nc(NC(CC(C)C)C(=O)O)c2nc(C)oc2n1 (stereo not drawn),7.07% (inactive)
5,COc1cccc(-n2c(=S)[nH]c3c(oc4ccccc43)c2=O)c1,-5.17% (inactive)
6,Cc1noc(C)c1C(=O)Nc1ccccn1,-8.05% (inactive)
7,OC(c1nnc(-c2ccccc2)o1)c1cccs1 (stereo not drawn),-10.9% (inactive)
8,O=C(COC(=O)c1ccccn1)NNC(=O)c1ccc([N+](=O)[O-])cc1,-1.82% (inactive)
9,Cc1ccc(S(=O)(=O)N2CCN(c3ncnc4ccccc34)CC2)cc1,-8.22% (inactive)
10,C[C@H](NC(=O)C1CC(=O)N(c2ccc3c(c2)OCCO3)C1)C(=O)N1CCC(C(=O)O)CC1 (stereo partly drawn),-10.8% (inactive)
11,FC(F)(F)c1ccnc(Oc2ccc(C3=NCCS3)cc2)c1,74.8% (active)
12,COc1cccc(C(=O)Nc2nnc(S(=O)(=O)N3CCCCC3)s2)c1,0.355% (inactive)
13,COc1ccc([N+](=O)[O-])cc1NC(=O)CCc1ccccc1,-1.66% (inactive)
14,Cc1ccc(F)c(NC(=O)CCc2ccccc2)c1,51.3% (active)
15,C/C(=N\NC(=O)c1ccoc1C)c1ccccc1O,56.4% (active)
16,C=C1c2c(Cl)ccc(O)c2C(O)=C2C(=O)[C@]3(O)C(O)=C(C(N)=O)C(=O)[C@@H](N(C)C)[C@@H]3[C@@H](O)C12 (stereo partly drawn),1.61% (inactive)
17,Cc1occc1C(=O)Nc1cccc(Cn2cccn2)c1,-1.37% (inactive)
18,CC(OC(=O)C1CC(=O)N(Cc2ccccc2)C1)C(=O)Nc1ccccc1[N+](=O)[O-] (stereo not drawn),-19.9% (inactive)
19,CCOC(=O)c1cc(C)sc1NC(=O)C1CCC1,-29.2% (inactive)
20,Oc1ccccc1-c1cc(-c2ccc(Cl)cc2)n[nH]1,89.2% (active)
21,CCOc1ccc(NC(=O)CCC(=O)NNC(=O)NC2CCCCC2)cc1,-9.85% (inactive)
22,CCOC(=O)CSc1nnc(-c2ccc([N+](=O)[O-])cc2)o1,2.93% (inactive)
23,O=C(COC(=O)c1cc(S(=O)(=O)N2CCOCC2)ccc1F)NC1CC1,-2.29% (inactive)
24,Cc1ccc(Cn2ccc(NC(=O)C3C4CCC(C4)C3C(=O)O)n2)cc1 (stereo not drawn),13.1% (inactive)
25,Cn1cccc1C(=O)NC(=O)COC(=O)Cc1coc2ccc3ccccc3c12,-4.09% (inactive)

row,SMILES,inhibition
1,CN(C)c1nnnn1-c1ccc(Cl)cc1,2.68% (inactive)
2,O=C(CCNC(=O)c1ccc(Cl)cc1)NC1CCCc2ccccc21 (stereo not drawn),2% (inactive)
3,COc1ccccc1-c1nnc(-c2ccc(F)cc2)o1,40.7% (inactive)
4,CCCN1Cc2cccc(C(=O)NCc3ccccc3)c2C1=O,10.8% (inactive)
5,COc1cccc(NC(=O)c2cc(S(=O)(=O)N3CCc4ccccc43)cn2C)c1,3.36% (inactive)
6,O=C(CSc1nn(-c2ccc(F)cc2)c(=S)s1)NC1CCS(=O)(=O)C1 (stereo not drawn),-6.03% (inactive)
7,CCc1noc(C)c1C(=O)Nc1nc2ccc(OC)cc2s1,59.6% (active)
8,COc1ccc(C(=O)NCC(=O)N/N=C/c2ccc([N+](=O)[O-])s2)cc1OC,48.9% (inactive)
9,COc1ccccc1C(=O)NCCC(=O)NC(C)CCc1ccccc1 (stereo not drawn),-4.44% (inactive)
10,CCOC(=O)C1CCN(C(=O)CN2C(=O)c3cccnc3Oc3ccc(C)cc32)CC1,-14.4% (inactive)
11,COc1ccc(/C=C2\SC(=S)N(CC(=O)NNC(=O)c3ccncc3)C2=O)cc1,-3.66% (inactive)
12,CCC(=O)Nc1nnc(S(=O)(=O)N2CCCc3ccccc32)s1,-3.06% (inactive)
13,Cc1ccc(-c2cc(C(=O)N/N=C/C=C/c3ccccc3)n[nH]2)o1,1.41% (inactive)
14,CC(=O)Nc1ccc(/C=C/C(=O)c2ccccc2)cc1,-17% (inactive)
15,Clc1ccc(C2=CSC3=Nc4cccc5cccc(c45)N23)cc1,82.2% (active)
16,Cc1cccc(NC(=O)/C=C/c2ccc3c(c2)OCO3)n1,82.7% (active)
17,Cn1cc[n+](C)c1COc1ccc(C=O)cc1,-1.65% (inactive)
18,Cc1cnc(NC(=O)C2CCCC2)s1,8.65% (inactive)
19,CCNC(=O)NNC(=O)C1CC(c2cccs2)=NO1 (stereo not drawn),-11.1% (inactive)
20,O=C(CCCN1C(=O)/C(=C/c2ccccc2)SC1=S)Nc1ccc(O)cc1,21.3% (inactive)
21,Cc1cccc(OC(=O)c2sc3ncn(C)c(=O)c3c2C)c1,52.6% (active)
22,Cc1ccc(Nc2ncnc3c2cnn3C)c(C)c1,14.7% (inactive)
23,Cc1c(C(C)CCCO)oc(=O)c2c1Oc1c(C)c(C(C)C[C@@H](C)O)oc(=O)c1C2 (stereo partly drawn),13.7% (inactive)
24,Cc1ccccc1C(=O)Nc1ccc(N2CCCCCC2)cc1,72.7% (active)
25,O=C(O)c1ccc(N=NN2CCOCC2)cc1,17.8% (inactive)

row,SMILES,inhibition
1,CC(=O)c1sc(N/N=C\c2ccc(C)cc2)nc1C,23.9% (inactive)
2,O=C(NNS(=O)(=O)c1ccc(F)cc1)C1CCCCC1,-3.19% (inactive)
3,Fc1cccc(Cl)c1COc1ccc(-c2nnco2)cc1,-29.1% (inactive)
4,Cc1oc(-c2ccccc2Cl)[n+]([O-])c1C,-2.99% (inactive)
5,CC(=O)Oc1cccc(C(=O)Nc2ccccc2NC(=O)c2cccc(OC(C)=O)c2)c1,7.29% (inactive)
6,Cc1ccc(-c2nc(-c3ccncc3)no2)c(C)c1,49.8% (inactive)
7,Cc1oc2cc(Br)c(O)c(Br)c2c1C(=O)c1ccccc1,-11.8% (inactive)
8,CC1=C/C(=N\OS(=O)(=O)c2ccccc2)C=CC1=O,-4.19% (inactive)
9,COCCN(CCOC)c1nc(N)c2c(N)nc3c(c2c1C#N)CC(=O)N3Cc1ccc(Cl)cc1,81.3% (active)
10,O=C(Nn1c(-c2ccc(Cl)cc2)nc2ccccc2c1=O)c1cccnc1Cl,1.41% (inactive)
11,Cc1ccc(-c2ccnc3nc(Sc4ncc(C(F)(F)F)cc4Cl)nn23)cc1,3.77% (inactive)
12,O=C(Nc1nnc(S(=O)(=O)N2CCCCCC2)s1)c1cccc(Br)c1,75.4% (active)
13,COc1ccc(OCC(=O)Nc2nnc(-c3ccco3)s2)cc1,-16.6% (inactive)
14,COCCn1nnnc1C(c1cc2ccc(OC)cc2[nH]c1=O)N1CCc2ccccc2C1 (stereo not drawn),72.7% (active)
15,O=C(Nc1ccc2c(c1)CCC2)c1cccc(S(=O)(=O)N2CCN(c3ccc(F)cc3)CC2)c1,-2.68% (inactive)
16,COc1ccc2occ(C(=O)c3ccc(N=C(C)N(C)C)cc3)c2c1,62.1% (active)
17,CCCOc1ccc(C(=O)NCCc2ccccc2)cc1,76.4% (active)
18,NC(=O)c1ccc(Nc2ccc3nonc3c2[N+](=O)[O-])cc1,6.58% (inactive)
19,COc1cc(C(=O)NCC2(c3ccccc3)CCCC2)ccc1OC(C)C,2.81% (inactive)
20,Cc1cc2nc(-c3ccc(NC(=O)c4cccnc4)cc3)oc2cc1C,-15% (inactive)
21,Cn1c(Nc2cccc(Cl)c2)nc2ccccc21,21.9% (inactive)
22,Cc1cccc(C(=O)Nc2ccc(C(=O)N/N=C/c3cccc(C)n3)cc2)c1,-5% (inactive)
23,Cc1cccc(Nc2ccccc2C(=O)NCc2ccco2)c1C,2.61% (inactive)
